Drawing on PubChem BioAssay (NCATS), this text covers outcome for 31 compounds.

Active and inactive are the calls of the source. The call rests on the fitted dose curve; in most records, active means well fitted curve in the direction sought with a large enough effect; inconclusive means small, poorly fitted or top-dose-only effect, or another doubt; inactive means no such curve, though single readings can be large or run the other way.

The experiment deals with Alpha-galactosidase (Coffea arabica) (UniProt Q42656). Description: Counterscreen for Glucocerebrosidase Inhibitors: qHTS Assay for Coffee Bean alpha-Galactosidase at pH 4.5 (AID 957). Particulars: purified coffee bean alpha-galactosidase, fluorogenic substrate; series mostly up to 76.9 µM. Put shortly: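 Enzyme is added first (2 nM final), then compounds titrated from 0.7 nM to 77 uM, then 80 uM 4-methylumbelliferyl alpha-D-galactopyranoside; after 20 min at room temperature a pH 10 NaOH/glycine stop precedes fluorescence reading at 365/440 nm.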
Sequence of Alpha-galactosidase (Coffea arabica) (Q42656 whole entry, looked up): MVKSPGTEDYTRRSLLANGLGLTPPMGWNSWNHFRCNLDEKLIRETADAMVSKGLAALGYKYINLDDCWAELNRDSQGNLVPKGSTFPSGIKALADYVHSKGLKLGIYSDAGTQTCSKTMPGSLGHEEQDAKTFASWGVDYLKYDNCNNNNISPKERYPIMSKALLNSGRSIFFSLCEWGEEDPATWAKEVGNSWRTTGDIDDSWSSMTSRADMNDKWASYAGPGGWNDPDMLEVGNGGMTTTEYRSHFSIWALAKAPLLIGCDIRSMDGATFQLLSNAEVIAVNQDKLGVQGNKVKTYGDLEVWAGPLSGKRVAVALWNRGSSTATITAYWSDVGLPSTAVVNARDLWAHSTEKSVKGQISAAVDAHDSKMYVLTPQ
Regarding `Cc1oncc1C(=O)Nc1ccc(C(F)(F)F)cc1`, the compound was classed as inactive.
`COC(=O)[C@H]1[C@H]2C[C@@H]3c4[nH]c5cc(OC)ccc5c4CCN3C[C@H]2C[C@@H](OC(=O)c2cc(OC)c(OC)c(OC)c2)[C@@H]1OC`: the outcome was inactive.
As for `COC(=O)Nc1nc2ccc(C(=O)c3cccs3)cc2[nH]1`, the compound was classed as inactive.
As to `NCC1(CC(=O)O)CCCCC1`, the call was inactive.
As for `O=c1[nH]cc(F)c(=O)[nH]1`, the outcome was inactive.
Take `COc1cc(Cc2cnc(N)nc2N)cc(OC)c1OC`: the result was inactive.
On to `CCCC(CCC)C(=O)O`, for which the compound was called inactive.
Consider `O=C(CCCN1CCC(O)(c2ccc(Cl)cc2)CC1)c1ccc(F)cc1`, for which the call was inactive.
In the case of `Nc1ccncc1`, the compound was classed as inactive.
Regarding `CN(C)CCCN1c2ccccc2Sc2ccc(Cl)cc21`, the call was inactive.
Consider `c1ccc(C2CC2)c(OCC2=NCCN2)c1`, for which the outcome was inactive.
With `CN(C)c1nc(N(C)C)nc(N(C)C)n1`, the compound was classed as inactive.
In the case of `CCOC(=O)c1ncn2c1CN(C)C(=O)c1cc(F)ccc1-2`, the result was inactive.
Turning to `Nc1nc2c(ncn2COC(CO)CO)c(=O)[nH]1`, the compound was classed as inactive.
Regarding `Cc1ccccc1N1C(=O)c2cc(S(N)(=O)=O)c(Cl)cc2NC1C` (stereo unspecified), the outcome was inactive.
For the compound `O=C1CCc2cc(OCCCCc3nnnn3C3CCCCC3)ccc2N1`, the compound was called inactive.
In the case of `O=C(C1CCCCC1)N1CC(=O)N2CCc3ccccc3C2C1` (stereo unspecified), the result was inactive.
The same measure for `Cc1cnc(C(=O)NCCc2ccc(S(=O)(=O)NC(=O)NC3CCCCC3)cc2)cn1`: “inactive”.
Then `N[C@@H]1C[C@H]1c1ccccc1`, with “inactive”; and `Fc1ccc(C(OCCN2CCN(CCCc3ccccc3)CC2)c2ccc(F)cc2)cc1`, with “inactive”; and `OCCN1CCN(CCCN2c3ccccc3Sc3ccc(C(F)(F)F)cc32)CC1`, with “inactive”.
Then `O=C1c2c(O)ccc(O)c2C(=O)c2c(NCCNCCO)ccc(NCCNCCO)c21`, with “inactive”; and `CC(=O)N[C@@H](CS)C(=O)O`, with “inactive”; and `CC1(C)NC(=O)N(c2ccc([N+](=O)[O-])c(C(F)(F)F)c2)C1=O`, with “inactive”.
Turning to `Cc1ncc(CNC(=O)N(CCCl)N=O)c(N)n1`, the result was inactive.
For `Cn1ccc2cc3c(cc21)CCN3C(=O)Nc1cccnc1`, the compound was called inactive.
Then `CCCN(CCC)CCc1cccc2c1CC(=O)N2`, with “inactive”.
`CN(Cc1cnc2nc(N)nc(N)c2n1)c1ccc(C(=O)N[C@@H](CCC(=O)O)C(=O)O)cc1`: the result was inactive.
With `NC(=O)NO`, the compound was called inactive.
Consider `Fc1ccc([C@@H]2CCNC[C@H]2COc2ccc3c(c2)OCO3)cc1`, for which the outcome was inactive.
`CNCCCN1c2ccccc2CCc2ccccc21`: the call was inactive.
